Whole data set: some 68,000 sequences, median “fluorescence intensity (a.u.)” near 9,100, cut for the highest 2% near 16,000. The full list was thinned out, with the highest values kept by preference.
molecular target: OsWRKY34 (Oryza sativa, UniProt Q0JBA9 1-250); assay: protein-binding microarray (RPBM); PBS, 2% BSA, 51.3 ng/ul salmon testes DNA, 50 uM zinc acetate, 200 nM TF, 25 C, 1 h; high values mean tight binding; conditions: protein: recombinant; tags: N-terminal polyhistidine and DsRed monomer fusion (pET32a); label: CyDye5-dUTP incorporated in the synthesized complementary strand; 3' TTTTT single-stranded linker to array surface; dsDNA, one strand shown
Sequence (Q0JBA9 entry or part of it): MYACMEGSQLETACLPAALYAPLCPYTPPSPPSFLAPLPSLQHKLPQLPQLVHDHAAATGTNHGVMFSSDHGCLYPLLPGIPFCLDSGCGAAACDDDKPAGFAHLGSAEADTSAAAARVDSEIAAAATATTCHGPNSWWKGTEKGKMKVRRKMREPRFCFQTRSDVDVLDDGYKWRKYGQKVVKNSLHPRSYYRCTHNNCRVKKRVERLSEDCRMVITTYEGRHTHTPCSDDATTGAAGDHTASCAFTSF
Summary of the method: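 Binding signal is reported as fluorescence intensity per feature (arbitrary units) from an Axon 4000B scanner. Incubation used 200 nM of each Ni–NTA-purified, N-terminally polyhistidine- and DsRed-fused transcription factor from E. coli BL21-CodonPlus on a double-stranded custom Agilent array for 1 h at 25 °C, with 50 µM zinc acetate in the buffer, followed by washing.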

Sequence | binding signal
ACCATTATTCTGTTGTCAACTGCATGCCGCAACAAACTGACGGAGTCACCTAGTGCAG | 8420 fluorescence intensity (a.u.)
TGAACTCCTAATACTGTCCTACCACTTCTACATGTCTTCTCGGAGTCACCTAGTGCAG | 11300 fluorescence intensity (a.u.)
ACGCGCGGCCTAGTTGTGTGTGGGTGTGTGAGGTGAGGGGCGGAGTCACCTAGTGCAG | 11000 fluorescence intensity (a.u.)
CTCCCTTCGTTTCGAAATGTTTGACGCCGTTGACTTTTTACGGAGTCACCTAGTGCAG | 22800 fluorescence intensity (a.u.)
CCGGTGGGGTGGGGAATTCGGCGGAGGAAGACGACGACGACGGAGTCACCTAGTGCAG | 9250 fluorescence intensity (a.u.)
CGGTTTCGTTTGAGATTTTTTTTTGGTGGTTTTGATTTCGCGGAGTCACCTAGTGCAG | 8640 fluorescence intensity (a.u.)
TGGATTTGGCGGCGGCGGCGGCTTCGAGGGGAGGGGCTCTCGGAGTCACCTAGTGCAG | 15300 fluorescence intensity (a.u.)
ATAGCCAACTATTACTTTTAAATTATTTATAGTCAAATTTCGGAGTCACCTAGTGCAG | 9190 fluorescence intensity (a.u.)
TGATACTTGGCAGGCGTCGTCTCCAAATACCTGACCACTTCGGAGTCACCTAGTGCAG | 8290 fluorescence intensity (a.u.)
CTCGTTATATCTATTATAAATTTTTTAATATACATGTTATCGGAGTCACCTAGTGCAG | 9040 fluorescence intensity (a.u.)
GGAGGAGGAGGAGGGAGAGGGTGGTGTAGTGGGAGCGGCCCGGAGTCACCTAGTGCAG | 8170 fluorescence intensity (a.u.)
CGCCCCTTGATTCGCCTCGTTTTTTCTTTTCCCTTTTTTTCGGAGTCACCTAGTGCAG | 9920 fluorescence intensity (a.u.)
CAAACCTGTGTACTTTCTACGTGTTTTTTCTATGTTTCCGCGGAGTCACCTAGTGCAG | 12100 fluorescence intensity (a.u.)
GTGGATTTTTTTTTTCTTTTCTTTTTTCGTTGTTATTTGTCGGAGTCACCTAGTGCAG | 10600 fluorescence intensity (a.u.)
TTGGGGTCGAGATATCCGGTTTTGTGGTTTAGGGTCATGTCGGAGTCACCTAGTGCAG | 9090 fluorescence intensity (a.u.)
TTCTCCATTTTTTCATGGTTGACTCTAATCTTCATGACTACGGAGTCACCTAGTGCAG | 8280 fluorescence intensity (a.u.)
TGACCACCATTGCTGCTTCTGCTTCTTCTTGTATGTATACCGGAGTCACCTAGTGCAG | 17200 fluorescence intensity (a.u.)
ACTTTTTCCGAACCAAAATGGACTTCTTCCTTACGGTTACCGGAGTCACCTAGTGCAG | 8390 fluorescence intensity (a.u.)
TTCTTTTCGGTTGATTGTTTTTCTTTGTATTTCAGTGTTGCGGAGTCACCTAGTGCAG | 9180 fluorescence intensity (a.u.)
GGAGGGCGGTGGCGAGGGCGGCGGTGGCGCGGATGCTGGACGGAGTCACCTAGTGCAG | 8960 fluorescence intensity (a.u.)
TCCTCTCTCTCTCTCTCTCTCTCTCCTCCTTTGGAGTTGTCGGAGTCACCTAGTGCAG | 10500 fluorescence intensity (a.u.)

Sequence | binding signal
CTAATTAGTACTGCAATTTTGGGTCCTTGGGTTGTTAGAACGGAGTCACCTAGTGCAG | 16900 fluorescence intensity (a.u.)
TTTGGGGTTTGAGAAGGTTGAGGAGGAGTTGGGAGGTTGACGGAGTCACCTAGTGCAG | 9580 fluorescence intensity (a.u.)
ATCTCTTTTGCATTTGTTCGTCCCTTTCGTTTTCAACTTGCGGAGTCACCTAGTGCAG | 9290 fluorescence intensity (a.u.)
TGGGGTTTTCAGCTTGCCAATGCTGCATTATCTTCTTTTTCGGAGTCACCTAGTGCAG | 17200 fluorescence intensity (a.u.)
CTTAGGTCAACACCGAAAACTAATCACCATGTTGACTTTGCGGAGTCACCTAGTGCAG | 9710 fluorescence intensity (a.u.)
TACCCTTTTTTTGGGTAGGGTGGGTTGGATTTATTTATTTCGGAGTCACCTAGTGCAG | 12300 fluorescence intensity (a.u.)
GGGGAGGGAGCCGGGCGGGATTCAGCCATGAGGAGGAGGGCGGAGTCACCTAGTGCAG | 9050 fluorescence intensity (a.u.)
CAGTGGAGGGTTGGATCGGTGTGTAGGGGCTTAAGTGCAACGGAGTCACCTAGTGCAG | 9610 fluorescence intensity (a.u.)
GGGTGGCGTCCTGTTGTCATCTTTTATCCCTCTTGAATTCCGGAGTCACCTAGTGCAG | 21500 fluorescence intensity (a.u.)
ATGACCGGCCACCACCATTGCCACCGGCCGATCTCCTCTTCGGAGTCACCTAGTGCAG | 9360 fluorescence intensity (a.u.)
GTGGTTATTCAATTTGTTGCTTGTTTTTGTTTCAAGTTGGCGGAGTCACCTAGTGCAG | 10700 fluorescence intensity (a.u.)
TGTCCGCCACGCTCTCGCCATCTGCCTGTACCACTAATCTCGGAGTCACCTAGTGCAG | 22500 fluorescence intensity (a.u.)
TGTTTTGGCTTTGGTCCCTTGCTTTTCTTTGGAGGTTGGACGGAGTCACCTAGTGCAG | 10400 fluorescence intensity (a.u.)
ATCCCGCTTATCCCACTTCTAATTCATTTTTTCTTTTAAACGGAGTCACCTAGTGCAG | 10900 fluorescence intensity (a.u.)
GTTTCTTACCCATCTACTATGGCCTATTTAACCCTGCGCCCGGAGTCACCTAGTGCAG | 11000 fluorescence intensity (a.u.)
TGTTTTTGCTTCTCTTCCTTTTGCTGGAGCTTATTGGTTTCGGAGTCACCTAGTGCAG | 10100 fluorescence intensity (a.u.)
GGTTATGGTTCAATTCTAATGTTCCTTTGGTGTCACATTTCGGAGTCACCTAGTGCAG | 8200 fluorescence intensity (a.u.)
CCGAAGCGTCATCGCCGGTGGCCGTATCTTCTGCGTTGACCGGAGTCACCTAGTGCAG | 15300 fluorescence intensity (a.u.)
GTGGTGGTGGTGTGTGAGCTCGGGGCTTGGGGTTTTGCGGCGGAGTCACCTAGTGCAG | 13300 fluorescence intensity (a.u.)
TATTGTCTGGGGTTTGCTTATTGGCTTTTCAGGCCATGTCCGGAGTCACCTAGTGCAG | 9320 fluorescence intensity (a.u.)
CACTAAACGGCCAAAATCTTCCATCGTATAGTTACGTCACCGGAGTCACCTAGTGCAG | 8410 fluorescence intensity (a.u.)

Sequence | binding signal
TCTCCTAAAGATTCATGTTACGTATCTCTTACTTCAACAGCGGAGTCACCTAGTGCAG | 8710 fluorescence intensity (a.u.)
CACCCTTCTTCTCACCCATTGACGGATGCCCTGGAGGTTTCGGAGTCACCTAGTGCAG | 10400 fluorescence intensity (a.u.)
CTAAATGTTTGACGCCGTTGACTTTTTAAATATGTTTGACCGGAGTCACCTAGTGCAG | 32300 fluorescence intensity (a.u.)
TTTCATGTTCGTGAAAATTATACATTTTATATGCGCCTTTCGGAGTCACCTAGTGCAG | 8720 fluorescence intensity (a.u.)
ACCGTTGACTTTTTAGCACATGTTTGACCGCTCGTCTTATCGGAGTCACCTAGTGCAG | 54800 fluorescence intensity (a.u.)
GGGAAGACGGTGGGGCGGGGACAGAGGTAGGGGAAGGAGGCGGAGTCACCTAGTGCAG | 12600 fluorescence intensity (a.u.)
TTGACGCCGTTGACTTTTTAAAAAATATTTGACCGTTCTTCGGAGTCACCTAGTGCAG | 37100 fluorescence intensity (a.u.)
TACCAACATTGTAGCAACAGATTCATCTCTCTTTTTTTTTCGGAGTCACCTAGTGCAG | 18100 fluorescence intensity (a.u.)
TTTTTCTTTTCTCGCGTACAGCTGGACGCTTCGTTTGCTTCGGAGTCACCTAGTGCAG | 11100 fluorescence intensity (a.u.)
ATTGTATTTCTATATGGACTCTGCTTTTTATTTTTCTCCGCGGAGTCACCTAGTGCAG | 8930 fluorescence intensity (a.u.)
GTCAGGTGGCGGCGGCGGCGGTGGTGGCGGTGGAGGTGGACGGAGTCACCTAGTGCAG | 14400 fluorescence intensity (a.u.)
ATCGCCATATAGGCGCCACGTGGAACGAAGACTCGGTCAACGGAGTCACCTAGTGCAG | 9350 fluorescence intensity (a.u.)
TGGAAAGAGGAGGGCGGGGAGAGGACTGGGGAGGGCGGGGCGGAGTCACCTAGTGCAG | 17700 fluorescence intensity (a.u.)
ATCACAATAGTAACTATACTCTACAATCCATGGTTTCTTACGGAGTCACCTAGTGCAG | 8960 fluorescence intensity (a.u.)
GCCTCGATCGCGGCGGTGGCGGTGGGGAGGGGAGCGCACCCGGAGTCACCTAGTGCAG | 19000 fluorescence intensity (a.u.)
ATGGGTTGGTAGAGGGGAGGGAACGCGCGACGGTGGCGAGCGGAGTCACCTAGTGCAG | 8740 fluorescence intensity (a.u.)
GTTGTGGGTTTTCGTATTTAATGTTTGACTGTCTATTTTACGGAGTCACCTAGTGCAG | 17300 fluorescence intensity (a.u.)
ACCACGTCCCTTTCCATTTTCCCTTGTTTTTTTTCCTCCTCGGAGTCACCTAGTGCAG | 11200 fluorescence intensity (a.u.)
GTGGGGATGGAGGCGTCGTCGGGGTCGTCGTAGAGGTGGGCGGAGTCACCTAGTGCAG | 9240 fluorescence intensity (a.u.)
TATAGTAGTATGGGTGGAGATTTATATTTTTCTCTCGATTCGGAGTCACCTAGTGCAG | 8940 fluorescence intensity (a.u.)
ATCTTTGCCAAAATTTTTCTACTAGTATAATACTATCTCCCGGAGTCACCTAGTGCAG | 8420 fluorescence intensity (a.u.)

Sequence | binding signal
GTGTATGTATATATGAGTATGTGTGTTTATATTGTATTTTCGGAGTCACCTAGTGCAG | 8460 fluorescence intensity (a.u.)
ATCGACCCTTGCGCGGACTCCGCTCTCTTGTTGACCACCTCGGAGTCACCTAGTGCAG | 14600 fluorescence intensity (a.u.)
CCCTCCCCTCTGCTTCCGTTCCCTTGGGTTGGGTTGTGTTCGGAGTCACCTAGTGCAG | 8480 fluorescence intensity (a.u.)
CGAAATGTTTGACGTCGTTGACTTTTTAGCACATGTTTAACGGAGTCACCTAGTGCAG | 22800 fluorescence intensity (a.u.)
GCCATTGACAGCGTTGACCAAGTCAGCCGCTCCAGCCTCTCGGAGTCACCTAGTGCAG | 14200 fluorescence intensity (a.u.)
GTTGGTGTCCATCCGTTTCCGAGCCATTTTCATCCCTAATCGGAGTCACCTAGTGCAG | 11600 fluorescence intensity (a.u.)
CGGGTTTGATTTGATTTGATTTTGATTTTGATTTGCTTCTCGGAGTCACCTAGTGCAG | 8190 fluorescence intensity (a.u.)
GTGCTACTCCATATACGTATGGCTGGTTTGGTTGGTTGAGCGGAGTCACCTAGTGCAG | 21400 fluorescence intensity (a.u.)
AAAAAAGTCAACCCATGTACACCGTCCGATCTCCATCCGACGGAGTCACCTAGTGCAG | 8110 fluorescence intensity (a.u.)
CAAGGTTTGTTTTCTTATCAGTTACTACTGCTTTTGTGGTCGGAGTCACCTAGTGCAG | 11100 fluorescence intensity (a.u.)
GGGAGGGGTGCGGCGCGGTGGCGCTGGAGCGGAGGAGCGTCGGAGTCACCTAGTGCAG | 9990 fluorescence intensity (a.u.)
CCTCATTAGCTAGCTTTTTAGGGTGGGGAAGGCCCTTTACCGGAGTCACCTAGTGCAG | 12700 fluorescence intensity (a.u.)
CAGGTCATTTTGGTGTGTGCTTTGCGGTATTAACTCGTGCCGGAGTCACCTAGTGCAG | 8700 fluorescence intensity (a.u.)
ACCATTTGTTTGAGCTCCGGAACCTTTTCGCCGTCCTATGCGGAGTCACCTAGTGCAG | 8460 fluorescence intensity (a.u.)
GGGGTTAGTTGTCCGTTTTGCATAGTTGGGGATAAAAAATCGGAGTCACCTAGTGCAG | 18500 fluorescence intensity (a.u.)
AAGAAGGGGAAGGGAGTTTCTATGGTTCTTGCTGGTGCCGCGGAGTCACCTAGTGCAG | 8750 fluorescence intensity (a.u.)
GCTGACATAATTGCTTGTTGGGATTCTTGGGAGGAAATGGCGGAGTCACCTAGTGCAG | 8330 fluorescence intensity (a.u.)
AGGCGAGCGAGACGGCGGCGGGCGGGCGGGGCGGGCGACGCGGAGTCACCTAGTGCAG | 14800 fluorescence intensity (a.u.)
TGGTTGGTTTGTTGGGTTCTTTTCCTTTTTTTTGTTTCTTCGGAGTCACCTAGTGCAG | 26700 fluorescence intensity (a.u.)
CTCCGTCGCTGACTGCAACCTCCACCCACACGGCACCCATCGGAGTCACCTAGTGCAG | 8090 fluorescence intensity (a.u.)
ATGTGGTTTGGTGAGCGCCGCTGTGCCCACCTAACCCACACGGAGTCACCTAGTGCAG | 27300 fluorescence intensity (a.u.)

— article PMC7819943, “Rice protein-binding microarrays: a tool to detect cis-acting elements near promoter regions in rice”
